Assay results published in ChEMBL document CHEMBL3988442, “University of Dundee, Small-Polar-MMV Screening Library” (2021).
For some of these results: Potency and affinity values are given separately.

How the values were obtained:
Parameters in all cases: scale not given: direction of the effect not stated beside the values
[1] = biological target: Protein translocase subunit SecA (Escherichia coli (strain K12)) (UniProt P10408); experiment: Assay to Identify E. coli SecA ATPase Inhibitors; format: functional; conditions: 30 µM
[2] = biological target: T1, Ubiquitin-activating enzyme e1, putative (Leishmania donovani (strain BPK282A1)) (UniProt E9BSI1); experiment: Leishmania donovani Ubiquitin Activating Enzyme (LdE1); format: functional; conditions: 30 µM
T1 sequence (whole entry): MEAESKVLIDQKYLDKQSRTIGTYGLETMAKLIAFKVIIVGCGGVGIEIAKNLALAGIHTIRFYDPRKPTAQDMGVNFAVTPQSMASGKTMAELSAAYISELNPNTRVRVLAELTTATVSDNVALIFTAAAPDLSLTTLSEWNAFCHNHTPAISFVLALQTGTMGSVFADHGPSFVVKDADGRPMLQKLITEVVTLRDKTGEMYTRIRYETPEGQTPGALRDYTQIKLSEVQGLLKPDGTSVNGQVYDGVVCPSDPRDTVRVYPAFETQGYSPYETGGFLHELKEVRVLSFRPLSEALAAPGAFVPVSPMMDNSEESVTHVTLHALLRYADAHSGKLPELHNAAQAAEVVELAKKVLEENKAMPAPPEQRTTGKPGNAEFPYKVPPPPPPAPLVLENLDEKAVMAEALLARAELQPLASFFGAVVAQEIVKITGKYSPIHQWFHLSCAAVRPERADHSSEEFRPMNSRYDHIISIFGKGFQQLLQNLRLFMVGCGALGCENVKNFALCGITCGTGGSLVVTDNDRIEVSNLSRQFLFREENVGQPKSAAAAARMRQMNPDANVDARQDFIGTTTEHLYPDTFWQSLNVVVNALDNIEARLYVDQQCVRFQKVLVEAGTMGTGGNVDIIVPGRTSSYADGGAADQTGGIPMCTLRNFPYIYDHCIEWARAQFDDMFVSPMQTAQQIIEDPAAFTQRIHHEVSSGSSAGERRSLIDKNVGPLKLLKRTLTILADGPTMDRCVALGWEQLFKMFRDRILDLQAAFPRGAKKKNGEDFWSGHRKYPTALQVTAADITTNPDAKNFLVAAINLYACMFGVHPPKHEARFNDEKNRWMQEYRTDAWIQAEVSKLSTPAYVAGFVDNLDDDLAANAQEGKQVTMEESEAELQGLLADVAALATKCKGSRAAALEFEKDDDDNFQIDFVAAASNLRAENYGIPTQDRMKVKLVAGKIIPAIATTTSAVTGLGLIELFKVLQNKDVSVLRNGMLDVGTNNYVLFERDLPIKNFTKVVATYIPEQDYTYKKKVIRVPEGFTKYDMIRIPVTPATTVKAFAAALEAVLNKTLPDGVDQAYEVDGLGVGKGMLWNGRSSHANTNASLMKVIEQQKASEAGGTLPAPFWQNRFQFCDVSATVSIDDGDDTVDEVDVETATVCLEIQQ

[3] = biological target: AMP-activated protein kinase, AMPK (Homo sapiens) (UniProt P54646+O43741+P54619+Q9UGJ0+Q9Y478+Q13131+Q9UGI9); experiment: AMP-dependent Kinase enzyme assay. An in vitro enzyme assay that detects ADP turnover that is directly proportional to AMPK activity. This uses naive AMPK that is activated during the assay with MK-8722; format: functional; conditions: 30 µM
[4] = biological target: Sialic acid-binding Ig-like lectin 9 (Homo sapiens) (UniProt Q9Y336); experiment: Hs-Siglec9 ALPHAscreen SOP 20170721; conditions: 10 µM
Trypanosoma cruzi = experiment: Trypanosoma cruzi phosphomannomutase and mannose-1-phosphate guanylyltransferase assay; format: functional; conditions: 10 µM
[5] = biological target: T2, Arginase-2, mitochondrial (Homo sapiens) (UniProt P78540); experiment: in vitro enzyme assay to detect the production of urea directly proportional to the activity of Arginase II; format: functional; conditions: 33.3 µM; further: in the data most compounds retested in dose-response had high values
T2 sequence (whole entry): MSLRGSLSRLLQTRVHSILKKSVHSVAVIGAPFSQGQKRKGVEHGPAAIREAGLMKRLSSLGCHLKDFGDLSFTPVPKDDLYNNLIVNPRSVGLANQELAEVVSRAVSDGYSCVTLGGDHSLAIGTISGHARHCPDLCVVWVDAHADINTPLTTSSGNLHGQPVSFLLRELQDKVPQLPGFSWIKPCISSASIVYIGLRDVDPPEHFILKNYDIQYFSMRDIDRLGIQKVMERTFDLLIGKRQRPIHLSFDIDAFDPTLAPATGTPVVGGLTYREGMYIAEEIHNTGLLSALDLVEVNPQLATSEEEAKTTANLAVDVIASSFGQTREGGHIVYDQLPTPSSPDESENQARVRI

[6] = biological target: T3, Proteasome subunit beta (Trypanosoma cruzi) (UniProt O96673); experiment: Trypanosoma cruzi proteasome chymotrypsin-like activity (TcProtChymo) assay.; further: in the data most compounds retested in dose-response had high values; format: functional; conditions: 9.37 µM
T3 sequence (whole entry): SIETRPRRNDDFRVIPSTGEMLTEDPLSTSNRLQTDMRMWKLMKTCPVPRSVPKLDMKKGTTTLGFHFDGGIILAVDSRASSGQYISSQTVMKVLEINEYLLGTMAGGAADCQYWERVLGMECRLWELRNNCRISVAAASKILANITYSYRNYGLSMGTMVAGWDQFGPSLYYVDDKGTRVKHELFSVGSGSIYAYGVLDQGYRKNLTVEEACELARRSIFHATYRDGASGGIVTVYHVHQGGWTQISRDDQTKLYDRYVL

Homo sapiens = organism: Homo sapiens; experiment: To identify inhibition of the IFN signalling (Jak-Stat) pathway via expression of an eGFP reporter gene under the control of an IFN-stimulated response element (ISRE) containing MxA promoter.; format: functional; conditions: 30 µM
[7] = biological target: T4, Tyrosyl-tRNA synthetase, putative (Trypanosoma cruzi (strain CL Brener)) (UniProt Q4DSP6); experiment: Trypanosoma cruzi tyrosyl tRNA synthetase (TcYRS) _High Tyrosine SOP; format: functional; conditions: 30 µM; further: in the data most compounds retested in dose-response had high values
T4 sequence (whole entry): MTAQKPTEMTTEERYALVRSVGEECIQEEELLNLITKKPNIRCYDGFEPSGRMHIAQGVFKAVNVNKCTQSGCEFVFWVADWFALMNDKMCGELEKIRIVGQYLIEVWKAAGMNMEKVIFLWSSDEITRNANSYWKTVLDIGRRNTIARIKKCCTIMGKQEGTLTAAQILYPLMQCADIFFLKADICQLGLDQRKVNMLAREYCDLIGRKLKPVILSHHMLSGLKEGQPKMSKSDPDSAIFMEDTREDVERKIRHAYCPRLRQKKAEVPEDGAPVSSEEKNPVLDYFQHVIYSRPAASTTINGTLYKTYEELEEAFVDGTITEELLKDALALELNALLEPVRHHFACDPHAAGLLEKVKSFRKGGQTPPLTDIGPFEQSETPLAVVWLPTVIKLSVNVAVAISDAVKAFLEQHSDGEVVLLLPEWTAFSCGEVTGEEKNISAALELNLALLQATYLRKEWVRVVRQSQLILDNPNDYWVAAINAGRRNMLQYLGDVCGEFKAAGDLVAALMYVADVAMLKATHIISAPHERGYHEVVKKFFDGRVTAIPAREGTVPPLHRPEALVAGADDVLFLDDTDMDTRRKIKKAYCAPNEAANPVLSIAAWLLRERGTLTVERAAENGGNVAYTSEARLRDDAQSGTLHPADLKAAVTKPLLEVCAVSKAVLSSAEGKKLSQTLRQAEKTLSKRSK

[8] = biological target: T4, Tyrosyl-tRNA synthetase, putative (Trypanosoma cruzi (strain CL Brener)); experiment: Trypanosoma cruzi tyrosyl tRNA synthetase (TcYRS) SOP; format: functional; conditions: 30 µM
[9] = biological target: Chromo domain-containing protein 1 (Saccharomyces cerevisiae (strain ATCC 204508 / S288c) (Baker's yeast)) (UniProt P32657); experiment: ScCHD-1 Enzyme Inhibition Assay; format: functional; conditions: 30 µM; further: in the data most compounds retested in dose-response had high values
Sequence of Chromo domain-containing protein 1 (Saccharomyces cerevisiae (strain ATCC 204508 / S288c) (Baker's yeast)) (P32657 whole entry, the tested form may be a part): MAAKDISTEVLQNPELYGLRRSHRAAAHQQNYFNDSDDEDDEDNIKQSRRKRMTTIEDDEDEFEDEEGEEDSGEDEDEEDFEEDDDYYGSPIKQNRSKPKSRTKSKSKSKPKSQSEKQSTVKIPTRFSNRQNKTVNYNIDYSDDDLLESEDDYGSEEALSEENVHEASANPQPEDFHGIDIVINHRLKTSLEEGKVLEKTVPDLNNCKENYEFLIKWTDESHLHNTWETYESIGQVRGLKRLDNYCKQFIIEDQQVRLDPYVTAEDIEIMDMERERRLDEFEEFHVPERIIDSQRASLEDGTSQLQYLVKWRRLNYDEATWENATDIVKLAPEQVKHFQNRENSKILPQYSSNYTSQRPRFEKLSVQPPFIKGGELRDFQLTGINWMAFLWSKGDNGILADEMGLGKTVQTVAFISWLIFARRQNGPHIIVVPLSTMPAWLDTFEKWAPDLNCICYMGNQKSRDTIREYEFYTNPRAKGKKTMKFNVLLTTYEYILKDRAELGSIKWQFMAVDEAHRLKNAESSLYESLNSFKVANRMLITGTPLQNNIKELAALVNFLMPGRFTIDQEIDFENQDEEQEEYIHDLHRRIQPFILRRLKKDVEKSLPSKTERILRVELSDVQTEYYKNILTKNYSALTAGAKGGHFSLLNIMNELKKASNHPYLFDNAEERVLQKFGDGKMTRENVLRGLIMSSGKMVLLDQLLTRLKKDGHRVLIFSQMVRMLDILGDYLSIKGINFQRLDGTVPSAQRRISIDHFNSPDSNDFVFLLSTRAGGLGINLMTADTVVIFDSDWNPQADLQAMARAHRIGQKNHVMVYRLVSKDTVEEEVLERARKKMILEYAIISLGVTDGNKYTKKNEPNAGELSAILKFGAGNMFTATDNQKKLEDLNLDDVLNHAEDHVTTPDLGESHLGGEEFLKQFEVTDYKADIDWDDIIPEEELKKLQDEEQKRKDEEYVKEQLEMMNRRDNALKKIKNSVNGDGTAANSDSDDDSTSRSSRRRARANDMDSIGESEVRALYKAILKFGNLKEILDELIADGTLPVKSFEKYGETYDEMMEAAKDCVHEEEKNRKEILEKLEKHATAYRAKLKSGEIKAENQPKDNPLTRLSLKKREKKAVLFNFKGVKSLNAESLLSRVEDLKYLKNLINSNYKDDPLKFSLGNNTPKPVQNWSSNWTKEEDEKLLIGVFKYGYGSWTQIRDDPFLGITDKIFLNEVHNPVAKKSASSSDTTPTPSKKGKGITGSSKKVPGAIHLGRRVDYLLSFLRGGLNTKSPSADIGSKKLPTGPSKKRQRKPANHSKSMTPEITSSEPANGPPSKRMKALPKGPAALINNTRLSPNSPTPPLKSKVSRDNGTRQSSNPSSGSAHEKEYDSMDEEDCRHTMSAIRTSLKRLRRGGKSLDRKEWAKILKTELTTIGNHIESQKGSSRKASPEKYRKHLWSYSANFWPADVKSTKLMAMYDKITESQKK

Sequence of Protein translocase subunit SecA (Escherichia coli (strain K12)) (P10408 whole entry): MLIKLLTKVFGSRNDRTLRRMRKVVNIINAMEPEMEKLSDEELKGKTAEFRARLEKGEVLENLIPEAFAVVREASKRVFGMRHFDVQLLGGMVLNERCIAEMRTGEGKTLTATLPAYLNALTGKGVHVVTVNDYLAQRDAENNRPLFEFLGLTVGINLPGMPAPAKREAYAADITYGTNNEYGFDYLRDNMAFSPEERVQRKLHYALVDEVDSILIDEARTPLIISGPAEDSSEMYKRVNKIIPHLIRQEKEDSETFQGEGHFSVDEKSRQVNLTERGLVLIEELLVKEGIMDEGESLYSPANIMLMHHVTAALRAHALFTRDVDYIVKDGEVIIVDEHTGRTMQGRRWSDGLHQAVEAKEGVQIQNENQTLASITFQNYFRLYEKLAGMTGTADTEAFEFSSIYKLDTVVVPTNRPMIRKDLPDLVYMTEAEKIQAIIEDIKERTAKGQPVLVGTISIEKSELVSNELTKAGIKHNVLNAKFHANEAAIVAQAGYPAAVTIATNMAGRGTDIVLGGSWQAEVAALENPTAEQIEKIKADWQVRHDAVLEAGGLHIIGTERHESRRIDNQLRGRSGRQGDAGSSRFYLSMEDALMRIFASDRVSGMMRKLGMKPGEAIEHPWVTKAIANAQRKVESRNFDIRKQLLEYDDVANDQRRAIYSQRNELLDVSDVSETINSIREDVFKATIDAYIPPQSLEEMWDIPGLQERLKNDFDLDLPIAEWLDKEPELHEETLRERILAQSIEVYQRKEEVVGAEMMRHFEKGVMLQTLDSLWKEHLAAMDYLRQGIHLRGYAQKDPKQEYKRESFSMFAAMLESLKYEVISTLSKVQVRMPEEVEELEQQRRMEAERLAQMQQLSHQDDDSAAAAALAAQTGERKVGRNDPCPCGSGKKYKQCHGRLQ
Sequence of Sialic acid-binding Ig-like lectin 9 (Homo sapiens) (Q9Y336 whole entry): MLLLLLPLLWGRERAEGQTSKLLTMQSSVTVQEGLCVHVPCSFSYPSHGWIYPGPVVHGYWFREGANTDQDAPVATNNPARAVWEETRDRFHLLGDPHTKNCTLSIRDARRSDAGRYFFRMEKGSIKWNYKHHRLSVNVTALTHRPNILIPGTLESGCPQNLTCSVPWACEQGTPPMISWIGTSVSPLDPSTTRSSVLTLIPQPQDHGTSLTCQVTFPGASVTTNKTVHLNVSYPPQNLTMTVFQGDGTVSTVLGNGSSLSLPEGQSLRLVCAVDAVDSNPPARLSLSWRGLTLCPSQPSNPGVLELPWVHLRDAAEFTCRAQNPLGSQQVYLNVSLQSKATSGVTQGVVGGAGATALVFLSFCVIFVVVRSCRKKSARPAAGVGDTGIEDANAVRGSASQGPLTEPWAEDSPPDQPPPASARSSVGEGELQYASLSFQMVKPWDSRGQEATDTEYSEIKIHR

SMILES	Percent Effect [1]	Percent Effect [2]	Percent Effect [3]	Percent Effect [4]	Percent Effect (Trypanosoma cruzi)	Percent Effect [5]	Percent Effect [6]	Percent Effect (Homo sapiens)	Percent Effect [7]	Percent Effect [8]	Percent Effect [9]
CC(=O)N(Cc1ncc(C)o1)C1CCN(Cc2noc(C)n2)C1 (stereo unspecified)	-3.16%	26%	-5.5%	-2.16%	6.76%	-3.16%	11.9%	1.88%	8.57%	30.6%	2.25%
Cc1cnn(CC2CCCN2Cc2nc3ccccc3nc2C)c1 (stereo unspecified)	-2.22%	0%	0.154%	1.31%	4.41%	1.47%	10.4%	9.09%	0%	7.06%	-12.8%
Cc1noc(C)c1C(=O)NCC(O)c1ccc(F)cc1F (stereo unspecified)	-3.08%	0%	-4.32%	-2.42%	-3.06%	1.66%	3.05%	10.6%	-3.96%	-6.1%	10.4%
CCOCCn1nnc(C2(NC(=O)c3ccccc3)CCCC2)n1	-7.55%	8%	-2.14%	0.531%	-0.292%	4.17%	-18.8%	-0.698%	10.4%	11.1%	-4.99%
Cn1nnc2c1C(COCC1CC1)CN(C(=O)Cc1ccsc1)C2 (stereo unspecified)	-5.15%	23.4%	-3.67%	0.591%	4.63%	-3.23%	9.57%	4.27%	-1.06%	14.1%	-12.5%
Cc1cccc(N2Cc3nc(=O)[nH]n3C2=O)c1	1.1%	4%	3.29%	-0.713%	-4.52%	-9.33%	19.6%	-0.119%	5.29%	5.13%	-4.23%
CCn1cc2c(n1)CN(CC1CC1)CC2COCC1CC1 (stereo unspecified)	-2.46%	10.7%	4.51%	-3.73%	-1.77%	-5.36%	9.25%	-20.4%	5.32%	8.97%	-4.66%
CC(C)c1nc2n(n1)CC(NCc1ccncc1)CC2 (stereo unspecified)	-3.2%	5.26%	-3.06%	-0.0553%	2.63%	-5.92%	4.12%	3.22%	2.13%	5.2%	-1.54%
O=C1N(Cc2cccc(F)c2F)CCCC1(O)CN1CCCOCC1 (stereo unspecified)	-6.11%	-5.33%	-3.73%	6.26%	1.46%	0%	5.06%	5.93%	4.92%	11.1%	-4.58%
Cc1nc(N2CCCC2)ncc1-c1cc(O)nc(N2CCCC2)n1	-4.52%	-1.33%	4.03%	6.18%	-4.13%	-2.64%	7.76%	-0.506%	2.12%	0%	-1.52%
CN(C)Cc1nnc(C2CCN(C(=O)CCc3cccs3)CC2)n1C	-3.21%	13.5%	-7.22%	25.4%	4.83%	1.43%	12.1%	5.64%	6.88%	14.6%	72.9%
